# From the supplement of paper PMC6555819
# Assays:
# Test in all cases: PBM binding z-score (relative to random genomic background probes); higher = stronger binding; sequences stand for … in GC…GCGATTGACAGCGTAGAATGAAGG
# [1] = tested on: FXR:RXRa (NR concentration 270 nM, RXRa partner concentration 90 nM)
# Summary of the method: (§1)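 Each nuclear receptor dimer, without ligand, was incubated for 1 h on custom Agilent 4×180K protein-binding microarrays. Binding was detected with antibodies against each partner (one per run), and scanned fluorescence was regression-normalized. The binding z-scores are referenced to random human genomic background probes.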
# [2] = tested on: LXRa:RXRa (NR concentration 270 nM, RXRa partner concentration 90 nM)
# Summary of the method: as §1
# [3] = tested on: LXRa homodimer (NR concentration 270 nM)
# Summary of the method: as §1
# [4] = tested on: LXRb:RXRa (NR concentration 270 nM, RXRa partner concentration 90 nM)
# Summary of the method: as §1
# [5] = tested on: LXRb homodimer (NR concentration 270 nM)
# Summary of the method: as §1
# [6] = tested on: PPARa:RXRa (NR concentration 270 nM, RXRa partner concentration 90 nM)
# Summary of the method: as §1
# [7] = tested on: PPARg:RXRa (NR concentration 180 nM, RXRa partner concentration 90 nM)
# Summary of the method: as §1
# [8] = tested on: PPARg:RXRa 270nM:90nM, anti-RXR (NR concentration 270 nM, RXRa partner concentration 90 nM)
# Summary of the method: as §1
# [9] = tested on: PPARg:RXRa 30nM:10nM, anti-RXR (NR concentration 30 nM, RXRa partner concentration 10 nM)
# Summary of the method: as §1
# [10] = tested on: PPARg:RXRa 90nM:30nM, anti-RXR (NR concentration 90 nM, RXRa partner concentration 30 nM)
# Summary of the method: as §1
# [11] = tested on: PPARg:RXRa DBDmut IVT, anti-RXR (DBD mutation: RXRa K156A/R161A, NR concentration 270 nM, RXRa partner concentration 90 nM)
# Summary of the method: as §1
# [12] = tested on: PPARg:RXRa IVT, anti-PPARg (NR concentration 270 nM, RXRa partner concentration 90 nM)
# Summary of the method: as §1
# [13] = tested on: PPARg DBDmut:RXRa IVT, anti-PPARg (DBD mutation: PPARg1 K132A/R137A, NR concentration 270 nM, RXRa partner concentration 90 nM)
# Summary of the method: as §1
# [14] = tested on: PPARg DBDmut IVT, anti-PPARg (DBD mutation: PPARg1 K132A/R137A, NR concentration 270 nM)
# Summary of the method: as §1
# [15] = tested on: PPARg homodimer (NR concentration 180 nM)
# Summary of the method: as §1
# [16] = tested on: PXR:RXRa (NR concentration 270 nM, RXRa partner concentration 90 nM)
# Summary of the method: as §1
# [17] = tested on: PXR homodimer (NR concentration 270 nM)
# Summary of the method: as §1
# [18] = tested on: RARa:RXR (NR concentration 270 nM, RXRa partner concentration 90 nM)
# Summary of the method: as §1
# [19] = tested on: RARa homodimer (NR concentration 270 nM)
# Summary of the method: as §1
# [20] = tested on: RARb:RXRa (NR concentration 270 nM, RXRa partner concentration 90 nM)
# Summary of the method: as §1
Sequence,PBM binding z-score [1],PBM binding z-score [2],PBM binding z-score [3],PBM binding z-score [4],PBM binding z-score [5],PBM binding z-score [6],PBM binding z-score [7],PBM binding z-score [8],PBM binding z-score [9],PBM binding z-score [10],PBM binding z-score [11],PBM binding z-score [12],PBM binding z-score [13],PBM binding z-score [14],PBM binding z-score [15],PBM binding z-score [16],PBM binding z-score [17],PBM binding z-score [18],PBM binding z-score [19],PBM binding z-score [20]
ATCTCTAGTTAAGACTCAGTTCAGTGAAGAACGC,0.381,0.546,0.699,0.459,0.922,-0.0115,-0.0269,0.419,0.293,0.347,0.356,0.194,1.65,1.35,1.07,1.23,2.02,0.831,1.93,0.235
GCTCGGAGGACAAGGTCAAAGCTTTGTCCGTAGA,4.6,3.98,0.466,3.14,0.0189,4.19,2.56,3.57,0.553,2.47,0.217,2.07,-1.59,-1.02,1.34,3.51,0.43,3.77,-0.688,4.08
CCTACTGGGCCAAAAAGGTCATTAATGCCGATAA,2.98,3.74,2.97,4.21,0.494,4.39,2.98,3.7,1.44,2.96,3.72,3.94,0.336,0.139,3.45,4.39,3.17,5.01,1.3,3.64
CCTAACAGGCCAGGGTCACTCAAGCATTTCGCTT,2.05,1.86,-0.195,2.38,-0.349,3.2,0.798,1.41,-0.181,0.356,0.296,0.882,-0.338,-0.618,1.4,2.58,-0.222,3.26,0.384,2.85
ACTAGTTGGTCAGCTGAGGTCACTCACAATTCGG,2.19,2.57,1.98,2.87,0.671,3.26,1.04,1.68,0.169,1.19,1.45,2.35,0.323,0.891,1.61,4.97,1.53,3.69,0.562,3.34
TCTGCTACGTCAACGATGGTCAGCTAATCTGCTA,-0.231,-0.136,-0.622,-0.384,-0.541,-0.191,0.00276,0.525,1.6,1.1,0.824,-0.0517,-0.273,0.303,-1.54,-0.555,-0.856,-0.492,-1.62,-0.0266
TCTATTAGTTGAAGGGGAACCGACGAGTCCGTTT,1.21,1.19,0.437,1.19,0.829,1.23,0.0273,2.51,4.36,3.48,3,0.249,1.26,0.473,1.97,1.04,1.09,0.424,1.8,0.752
CGAACTAGGTCAGAAAAGGACAGTGAAGGATGAT,1.84,0.723,-0.125,0.338,-0.514,2.87,4.64,4.06,1.43,3,6.88,7.14,2.3,1.47,1.15,1.17,-0.473,1.08,0.026,3.16
GGACCGAGGGCATTCGAGTTGATAGCATGGCGAT,1.26,1.86,-0.0835,0.133,-1.34,0.952,0.4,0.0586,-0.851,-0.483,0.308,0.267,-0.812,-0.98,-0.223,4.17,1.3,0.835,-0.77,1.88
